# Measured values taken from PubChem BioAssay AID588342 (National Center for Advancing Translational Sciences (NCATS), 2011).
# The campaign covered roughly 360,000 compounds. About 25,000 (6.9%) were called active. About 9% were inconclusive and are not listed. The entries come from a sample that favours actives as a whole. Unmarked numbers belong to inactive results. Calls follow the shape of the dose curve; as a rule, active = well fitted inhibition curve with a large enough effect; inconclusive = small, poorly fitted or top-dose-only effect; inactive = flat fitted curve, though single readings scatter.
# Molecular target: Luciferin 4-monooxygenase (Photinus pyralis) (UniProt P08659)
# Sequence (P08659 whole entry, looked up): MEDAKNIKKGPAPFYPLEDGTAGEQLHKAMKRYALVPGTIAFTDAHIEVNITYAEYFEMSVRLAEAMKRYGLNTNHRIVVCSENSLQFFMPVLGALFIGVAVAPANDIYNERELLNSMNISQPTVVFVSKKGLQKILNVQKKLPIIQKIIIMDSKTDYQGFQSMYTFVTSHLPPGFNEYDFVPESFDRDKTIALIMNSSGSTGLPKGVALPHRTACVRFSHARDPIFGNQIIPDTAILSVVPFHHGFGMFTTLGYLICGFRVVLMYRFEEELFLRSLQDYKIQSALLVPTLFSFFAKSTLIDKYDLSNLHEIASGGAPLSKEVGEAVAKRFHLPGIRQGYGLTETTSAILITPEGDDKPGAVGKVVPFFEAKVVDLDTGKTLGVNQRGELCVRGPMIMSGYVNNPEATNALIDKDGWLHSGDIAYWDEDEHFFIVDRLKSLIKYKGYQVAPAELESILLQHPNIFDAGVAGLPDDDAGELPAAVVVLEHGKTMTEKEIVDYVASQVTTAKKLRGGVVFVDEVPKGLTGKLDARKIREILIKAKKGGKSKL
# Test: qHTS profiling assay for firefly luciferase inhibitor/activator using purifed enzyme and Km concentrations of substrates (counterscreen for miR-21 project); also: nearly all actives have a fitted effect of over 55% in size;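 as to activity change, negative = inhibition: plate controls were vehicle for no effect and reference inhibitor for full effect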
# Details: purified FLuc, luminescence inhibition; series mostly up to 57.5 µM; activity change, negative = inhibition: at the top concentration
# In short: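 Purified P. pyralis luciferase, 10 nM final, with Km-level 10 uM D-luciferin and 10 uM ATP in 50 mM Tris acetate pH 7.5, 10 mM Mg acetate, 0.01% Tween-20, 0.05% BSA; 6-point qHTS titration about 60 µM downward; luminescence read.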
# Potency is read from the fitted curve at half-maximal effect.
Compound,"activity change, negative = inhibition [%]",Potency
Cc1ccc(C(=O)OCC(=O)NCc2ccc3c(c2)OCO3)s1,-2.21,
NC(N)=N/N=C/c1ccc(OCc2ccc(Cl)cc2Cl)cc1,,16.9 µM (active)
Cc1cc(Nc2ccccc2)n(CCC#N)n1,5.51,
Cc1cc(=O)n(CC(=O)Nc2cccc([N+](=O)[O-])c2)c(-n2nc(C)cc2C)n1,3.47,
COc1ccc(/C=N/NC(=O)CNC(=O)c2ccc(S(=O)(=O)N3CCCC3)cc2)c(OC)c1,-9.97,
CCC(C)N(C)C1CCN(C(=S)Nc2ccc(OC)cc2)CC1 (stereo unspecified),-4.4,
OCC1(Cc2ccccc2)CCN(Cc2cc3ccccc3o2)CC1,3.73,
CCCc1nn2c(=O)cc(COC(=O)c3ccc(NC(=O)C(C)Oc4ccccc4)cc3)nc2s1 (stereo unspecified),-6.12,
O=C(Oc1cccc(NC2=NS(=O)(=O)c3ccccc32)c1)c1ccncc1,,26.9 µM (active)
COc1ccc(NC(=O)c2ccc3nc(CCc4ccccc4)oc3c2)c(OC)c1,-16.3,
Cc1nc2cc(NC(=O)Nc3cccc(F)c3)ccc2n1C,,0.757 µM (active)
O=C(NNC(=O)c1cccc(S(=O)(=O)Nc2ccc(Cl)cc2)c1)c1ccc(=O)[nH]c1,-0.376,
NS(=O)(=O)c1ccc(NC(=S)N2CCCC2)cc1,-1.04,
O=C(Cn1c(=O)n(-c2ccc(F)cc2)c(=O)c2sc3ccccc3c21)NC1CCCC1,1.27,
Cc1ccc(-n2c(=O)c3cccnc3n2CC(=O)NCc2ccc(F)cc2)cc1C,-12.7,
Cc1cc(C)cc(OCC(=O)Nc2ccc(N3CCOCC3)cc2N2CCOCC2)c1,1.89,
Cc1ccc(-c2ccc(=O)n(CC(=O)NCCCN3CCCCC3)n2)cc1,1.61,
CCc1nn(CC(=O)N2CCN(c3ccc(Cl)cc3)CC2)c(=O)c2cc3occc3n12,-18.2,
Cc1ccc2nc(/C(C#N)=C/c3ccccc3F)[nH]c2c1,,8.49 µM (active)
O=C(CSc1ncnc2c1cnn2CCc1ccccc1)Nc1ccc(F)cc1,4.06,
COc1cccc(C(=O)Nc2ccc(N3CCN(C(=O)c4ccco4)CC3)cc2)c1,-3,
O=C(Nn1cnc2ccccc2c1=O)c1ccccc1,2.64,

Compound,"activity change, negative = inhibition [%]",Potency
c1ccc2c(c1)C(=NC1CCCCC1)NC2=NC1CCCCC1,1.79,
Cc1ccc(-n2c(-c3ccc(Cl)cc3)n[nH]c2=S)cc1,-2.19,
Cc1ccc2nc(COc3ccccc3NC(=O)Nc3ccc(F)c(Cl)c3)cc(=O)n2c1,-18.2,
CCOc1ccc(NC(=O)CSc2c3c(nc4ccccc24)CCCC3)cc1,0.835,
Cc1ccc(CN2CCC(CNC(=O)c3cnn(-c4ccc(C)cc4)c3C3CCN(C(=O)OC(C)(C)C)CC3)CC2)cc1,-2.42,
COc1ccc(S(=O)(=O)N2CCCCC2)cc1C(=O)NC1CCS(=O)(=O)C1 (stereo unspecified),-0.412,
Cc1ccccc1CCNC(=O)C1CCN(c2nc3ccccc3nc2C(F)(F)F)CC1,-6.81,
O=C(NCc1ccccc1)C(c1ccccc1)N(C(=O)c1csnn1)c1ccc(F)cc1 (stereo unspecified),1.31,
O=C(COc1ccccc1F)OCc1cc(=O)n2nc(C3CCCCC3)sc2n1,-13.9,
CN(C)C(=O)COC(=O)c1cccc(S(=O)(=O)N2CC3(C)CC2CC(C)(C)C3)c1 (stereo unspecified),2.76,
O=C(NCc1ccco1)c1nn2cccnc2c1Cl,-9.49,
CC(=O)Oc1ccc2c(C)c(CC(C)O)c(=O)oc2c1 (stereo unspecified),-1.05,
Cc1ccccc1CN(c1ccc(C(=O)NCC2CCCO2)cc1)S(C)(=O)=O (stereo unspecified),-0.433,
Cc1ccc(-c2cc(N)on2)cc1,,16.9 µM (active)
COc1cccc(NC(=O)c2csnn2)c1,-19.5,
COc1ccc(CNC(=O)COc2ccccc2C(=O)c2cnn(-c3ccccc3)c2)cc1OC,,5.36 µM (active)
O=C(O)c1ccccc1CSc1nc2ccccc2s1,,19 µM (active)
Cc1cc(C)cc(NS(=O)(=O)c2ccc(-c3cc(C)no3)s2)c1,-17.8,
CC1(C)CC(=O)c2c(n(S(=O)(=O)c3ccccc3)c3ccc(NS(=O)(=O)c4ccccc4)cc23)C1,1.26,
Cc1cc(C)c(SCCc2ccncc2)c(C)c1,4.66,
COc1cccc(C(=O)OCc2cc(=O)oc3c(C)c(C)ccc23)c1OC,,16.9 µM (active)
CCc1c(C)sc(NC(=O)c2ccc(Br)o2)c1C(=O)OC,-14.9,

Compound,"activity change, negative = inhibition [%]",Potency
COc1ccc2oc(=O)c(-c3cn4c(n3)sc3cc(OC)ccc34)cc2c1,-17.1,
COc1cccc2c1cc1c(=O)n(CC(=O)N3CCN(c4ccccc4)CC3)nc(C)n12,-1.6,
CC1=C(C(=O)Nc2ccccc2Cl)C(c2cccs2)n2ncnc2N1 (stereo unspecified),-6.97,
Cc1c(C(C)CCCO)oc(=O)c2c1Oc1c(C)c(C(C)C[C@@H](C)O)oc(=O)c1C2 (stereo partly specified),2.46,
O=C(CCN1C(=O)C2C3CCC(C3)C2C1=O)Nc1ccc(Cl)cc1Cl (stereo unspecified),-0.123,
O=C(c1[nH]ncc1-c1ccc(Cl)cc1)C1CO1 (stereo unspecified),-11.5,
Cc1nn(Cc2ccccc2)c(Cl)c1C(=O)OC1CCOC1=O (stereo unspecified),2.71,
COc1ccc(OC)c(CNC(=O)CN2C(=O)CCn3nc(-c4cn(C)c5ccccc45)cc32)c1,0.0113,
CCOC(=O)c1c(NC(=O)c2ccc(N3CCOCC3)c([N+](=O)[O-])c2)sc(C)c1C,0.104,
Brc1ccc(-c2nnc(-c3ccccc3)o2)o1,,6.01 µM (active)
CCOC(=O)c1cc(OC(=O)c2ccccc2Cl)n(-c2ccccc2)n1,-10.6,
C=CCn1c(=O)c(C(=O)Nc2ncccc2O)c(O)c2ccccc21,-6.51,
O=C(CS(=O)(=O)c1cccc2nsnc12)N1CCN(c2cccc(Cl)c2)CC1,-0.818,
Cc1ccc(-c2nn(CCC(=O)Nc3ccc(OC(F)(F)F)cc3)c(=O)c3ccccc23)cc1,1.85,
COc1ccc(COC(=O)c2n[nH]c3ccccc23)cc1F,,19 µM (active)
CCOC(=O)c1ccc(NC(=S)N2CCCC2)cc1,-8.94,
O=C(O)c1ccc(N/N=C/c2cn(-c3ccccc3)nc2-c2cccs2)cc1,,0.107 µM (active)
CC(C)[C@H](NC(=O)N1CCn2c1nc1ccccc12)C(=O)NCCc1ccccc1,0.834,
COc1cc(OC)cc(-c2c(-c3cccs3)c3cc(-c4ccc(OC)nc4)ccc3n2C)c1,-1.73,
CN(C(=O)C1CCOC1)c1nnc(-c2cccnc2)s1 (stereo unspecified),3.31,
COc1ccc(NC(=O)c2cnc(NS(=O)(=O)c3ccccc3)nc2)cc1,0.658,
CCOC(=O)c1cc2cc(C)ccc2[nH]1,,12 µM (active)
